Test results taken from the supplement of paper PMC11628255, “Interference of metal ions on the bioluminescent signal of firefly, Renilla, and NanoLuc luciferases in high-throughput screening assays” (Frontiers in Chemistry, 2024).
± gives the standard deviation of the averaged measurements.

Tested on: firefly luciferase (FLuc)
Test: residual bioluminescent signal relative to negative control without GSH; higher = less interference (more residual luciferase signal)
Conditions: screening conditions buffer
Experimental: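 Selected metal salts at 3-4 concentrations tested on purified FLuc, NLuc or RLuc in screening buffer with 0, 0.2 or 2 mM glutathione added; 10 min enzyme pre-incubation at RT, luminescence 10 min after substrate. Signal normalised to negative control without GSH (% N_VALUE); triplicate wells.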

[1] = metal salt concentration 1 mM, glutathione 0 mM
[2] = metal salt concentration 1 mM, glutathione 0.2 mM
[3] = metal salt concentration 1 mM, glutathione 2 mM

O=[N+]([O-])[O-].[Ag+] [silver nitrate]
residual bioluminescent signal (metal salt concentration 0.0001 mM, glutathione 0 mM): 58.4 ± 11% | residual bioluminescent signal (metal salt concentration 0.0001 mM, glutathione 0.2 mM): 63.3 ± 6% | residual bioluminescent signal (metal salt concentration 0.0001 mM, glutathione 2 mM): 0.242 ± 0.17% | residual bioluminescent signal (metal salt concentration 0.000243 mM, glutathione 0 mM): 1.26 ± 0.36% | residual bioluminescent signal (metal salt concentration 0.000243 mM, glutathione 0.2 mM): 64.7 ± 3.9% | residual bioluminescent signal (metal salt concentration 0.000243 mM, glutathione 2 mM): 0.483 ± 0.34% | residual bioluminescent signal (metal salt concentration 0.0005 mM, glutathione 0 mM): 0.58 ± 0.43% | residual bioluminescent signal (metal salt concentration 0.0005 mM, glutathione 0.2 mM): 61.9 ± 10% | residual bioluminescent signal (metal salt concentration 0.0005 mM, glutathione 2 mM): 0.58 ± 0.29% | residual bioluminescent signal [1]: 0.435 ± 0.38% | residual bioluminescent signal [2]: 0.918 ± 0.47% | residual bioluminescent signal [3]: 0.531 ± 0.3%

O=[N+]([O-])[O-].O=[N+]([O-])[O-].[Cu+2] [copper(II) nitrate]
residual bioluminescent signal (metal salt concentration 0.05 mM, glutathione 0 mM): 84.5 ± 15% | residual bioluminescent signal (metal salt concentration 0.05 mM, glutathione 0.2 mM): 54.9 ± 3.8% | residual bioluminescent signal (metal salt concentration 0.05 mM, glutathione 2 mM): 0.483 ± 0.17% | residual bioluminescent signal (metal salt concentration 0.125 mM, glutathione 0 mM): 86.3 ± 9.3% | residual bioluminescent signal (metal salt concentration 0.125 mM, glutathione 0.2 mM): 19.4 ± 1.1% | residual bioluminescent signal (metal salt concentration 0.125 mM, glutathione 2 mM): 0.531 ± 0.34% | residual bioluminescent signal (metal salt concentration 0.2 mM, glutathione 0 mM): 65.3 ± 11% | residual bioluminescent signal (metal salt concentration 0.2 mM, glutathione 0.2 mM): 5.12 ± 2% | residual bioluminescent signal (metal salt concentration 0.2 mM, glutathione 2 mM): 0.628 ± 0.44% | residual bioluminescent signal [1]: 0.628 ± 0.47% | residual bioluminescent signal [2]: 0.338 ± 0.17% | residual bioluminescent signal [3]: 0.435 ± 0.25%

O=[N+]([O-])[O-].O=[N+]([O-])[O-].[Zn+2] [zinc nitrate]
residual bioluminescent signal (metal salt concentration 0.5 mM, glutathione 0 mM): 100 ± 3.4% | residual bioluminescent signal (metal salt concentration 0.5 mM, glutathione 0.2 mM): 29.7 ± 6% | residual bioluminescent signal (metal salt concentration 0.5 mM, glutathione 2 mM): 0.435 ± 0.25% | residual bioluminescent signal [1]: 1.06 ± 0.55% | residual bioluminescent signal [2]: 0.918 ± 0.74% | residual bioluminescent signal [3]: 0.387 ± 0.17% | residual bioluminescent signal (metal salt concentration 1.20 mM, glutathione 0 mM): 0.387 ± 0.17% | residual bioluminescent signal (metal salt concentration 1.20 mM, glutathione 0.2 mM): 0.676 ± 0.36% | residual bioluminescent signal (metal salt concentration 1.20 mM, glutathione 2 mM): 0.676 ± 0.36% | residual bioluminescent signal (metal salt concentration 2.5 mM, glutathione 0 mM): 0.58 ± 0.29% | residual bioluminescent signal (metal salt concentration 2.5 mM, glutathione 0.2 mM): 0.87 ± 0.43% | residual bioluminescent signal (metal salt concentration 2.5 mM, glutathione 2 mM): 0.338 ± 0.34%
